Out of some 310,000 compounds screened, about 14,000 (4.5%) showed an effect of 50% or more. The effect is printed as a negative number. Only a selection was taken, and strong results are over-represented in it overall.
Target: human ether-à-go-go-related gene (hERG) potassium channel (human, UniProt Q12809)
Assay: primary screen, population patch clamp on CHO cells stably expressing hERG; higher = less effect of the substance
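Also: peak tail current of the secondary pulse compared with the same well before compound.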

human ether-à-go-go-related gene (hERG) potassium channel, sequence (Q12809 whole entry, looked up): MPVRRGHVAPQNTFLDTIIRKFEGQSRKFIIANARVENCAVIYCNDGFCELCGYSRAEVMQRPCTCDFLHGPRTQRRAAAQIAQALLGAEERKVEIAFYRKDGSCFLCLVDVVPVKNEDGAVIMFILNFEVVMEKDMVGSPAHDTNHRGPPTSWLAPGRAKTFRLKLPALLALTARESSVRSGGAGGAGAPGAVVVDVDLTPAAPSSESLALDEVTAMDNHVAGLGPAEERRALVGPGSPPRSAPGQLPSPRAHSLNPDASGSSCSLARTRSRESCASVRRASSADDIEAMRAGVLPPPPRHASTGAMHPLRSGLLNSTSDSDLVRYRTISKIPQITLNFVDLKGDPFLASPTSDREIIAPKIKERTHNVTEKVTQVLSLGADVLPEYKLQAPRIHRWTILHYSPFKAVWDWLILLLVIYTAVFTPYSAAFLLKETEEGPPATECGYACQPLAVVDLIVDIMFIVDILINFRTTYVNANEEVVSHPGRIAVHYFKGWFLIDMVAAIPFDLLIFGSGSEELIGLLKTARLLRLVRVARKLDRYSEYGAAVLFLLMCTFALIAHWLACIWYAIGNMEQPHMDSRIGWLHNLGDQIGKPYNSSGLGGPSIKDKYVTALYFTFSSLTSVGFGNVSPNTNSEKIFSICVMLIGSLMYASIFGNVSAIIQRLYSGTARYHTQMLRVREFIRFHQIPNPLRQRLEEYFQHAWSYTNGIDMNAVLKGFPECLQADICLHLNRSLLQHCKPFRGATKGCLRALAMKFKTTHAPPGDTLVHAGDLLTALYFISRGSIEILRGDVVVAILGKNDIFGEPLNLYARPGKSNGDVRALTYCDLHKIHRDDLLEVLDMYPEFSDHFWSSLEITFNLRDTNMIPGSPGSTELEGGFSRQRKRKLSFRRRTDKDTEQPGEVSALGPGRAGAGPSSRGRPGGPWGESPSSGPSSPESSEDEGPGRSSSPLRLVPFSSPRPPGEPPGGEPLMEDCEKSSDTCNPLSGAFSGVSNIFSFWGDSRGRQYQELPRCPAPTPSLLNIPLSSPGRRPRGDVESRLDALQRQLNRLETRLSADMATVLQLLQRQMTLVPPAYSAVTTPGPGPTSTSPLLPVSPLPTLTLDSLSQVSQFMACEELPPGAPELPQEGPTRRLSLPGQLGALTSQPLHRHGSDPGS

SMILES	hERG current change (%, negative = inhibition) at 10uM [%]
CC(C)(CN1CCCCC1)NS(=O)(=O)c1ccc(Cl)cc1	-13.4
C/C(=N/NC(=O)CC(=O)N/N=C(\C)c1ccc([N+](=O)[O-])cc1)c1ccc([N+](=O)[O-])cc1	-28.8
Cc1nc2cc(-c3ccc(Cl)cc3)nn2c(C)c1CCC(=O)NC(C)c1ccc2c(c1)OCCO2 (stereo not shown)	-23.8
CCOc1ccc(Nc2nc(NCCN3CCOCC3)nc(OC)n2)cc1	-63.8
Cc1cccc(CN2CCN(C(=O)Cc3ccccc3)CC2)c1.O=C(O)C(=O)O	4.99
O=C1COc2ccc(S(=O)(=O)N3CCCCC3)cc2N1	20
CCC1CCCCN1CCCNC(=O)c1ccc2c(c1)c(C)c(C)n2C (stereo not shown)	-35
CC1CCCN(c2ncnc3c2cnn3-c2ccccc2)C1 (stereo not shown)	-1.2
CC(C)(C)NS(=O)(=O)c1ccc(OCC(=O)NCCC2=CCCCC2)cc1	-14.1
CSc1ncc(Cl)c(C(=O)Nc2cc(C)ccc2C)n1	16.1
COCCN=C1Sc2nc3ccc(C)cc3cc2CN1Cc1ccco1	-61
CN1CCN(C2Cc3ccccc3Sc3cc(C(F)(F)F)ccc32)CC1.O=C(O)/C=C\C(=O)O (stereo not shown)	-70.2
CC(C)OCCCn1c(SC(C)C(=O)NCC2CCCO2)nc2cc(Cl)ccc2c1=O (stereo not shown)	-20.6
c1ccc(-c2nc3nc4ccccc4nc3n2Cc2ccco2)cc1	-61.2
Cc1sc2ncnc(N3CCC(C(=O)NCC(=O)Nc4ccc(F)c(F)c4)CC3)c2c1C	-67.2
COc1ccccc1NC(=O)CSc1nc2ccccc2c(=O)n1CC1CCCO1 (stereo not shown)	2.49
CC(C)Nc1ccc(Cl)cc1[N+](=O)[O-]	14.3
CC(C)(C)c1cc(CP(=O)(c2ccccc2)c2ccccc2)cc(C(C)(C)C)c1O	14.7
Cc1ccc(-c2noc(-c3ccno3)n2)cc1	9.19
O=C(CCC1CCCN(c2ncccn2)C1)NCc1ccc(F)c(F)c1 (stereo not shown)	-40.8
O=C(NCCCN1CCOCC1)c1ccc(CS(=O)(=O)Cc2ccc(Cl)cc2)o1	4.4
CCc1cc2c(=O)c(-c3nc4ccccc4n3C)c(C)oc2c(CN2CCN(C)CC2)c1O	14.3

SMILES	hERG current change (%, negative = inhibition) at 10uM [%]
CCC(C)C(NC(=O)C1CCC(C)CC1)C(=O)Nc1ccc(OC)cc1OC (stereo not shown)	-4.26
Cc1cc(Cn2nc(-c3ccccc3)cc2C(=O)NCC2CC2)on1	9.32
Cc1cc(C)cc(-n2ncc3c2CCCC3NC(=O)C2CCC2)c1 (stereo not shown)	-76
O=c1[nH]c2cc3c(cc2cc1CN(Cc1cccnc1)C(=S)NCc1ccco1)OCO3	-52.5
Cc1sc2ncnc(NCc3cccnc3)c2c1C	-55
O=C(CCn1c(=O)oc2ccc(Cl)cc21)N1CCN(c2ccccc2)CC1	-33.8
COc1ccc2cc(CCNC(=O)C(C)C)c(=O)[nH]c2c1	13.4
CN1CC(C(=O)c2cccc(C(F)(F)F)c2)C(c2ccc(Cl)cc2)C1 (stereo not shown)	-20
O=c1[nH]cccc1-c1nc2ccccc2n1Cc1ccc(F)cc1	-22.5
Cc1sc2nc(CN3CCCC3)nc(N3CCN(C(=O)c4ccco4)CC3)c2c1C	-68.6
COCCCNC(=O)[C@H]1N2C(=O)c3ccccc3C2SC1(C)C (stereo partly shown)	15.3
COc1ccc(C2CC(c3cccs3)=NN2C(=O)CSc2nc(=O)n3cc(C)ccc3n2)cc1 (stereo not shown)	-64.8
C/C=C/C=C/C(=O)N1CC2(CC(c3cccc(NC(=O)/C=C/C)c3)=NO2)C[C@@H]1C(N)=O (stereo partly shown)	2.75
Cc1ccc(CCNC(=O)C23CN(Cc4ccccc4)CC2C(c2ccc([N+](=O)[O-])cc2)=NO3)cc1 (stereo not shown)	-24
CC1CCN(C(=O)/C(=C\c2ccccc2F)NC(=O)c2ccccc2)CC1	-52.7
COc1ccc(-c2[nH]ncc2CN2CCN(C(=O)c3cccs3)CC2)c(F)c1	-21.5
CCn1c(NC2CCCCC2)nc2ccccc21	-15
O=C(NCCO)/C(=C\c1ccc([N+](=O)[O-])o1)NC(=O)c1ccccc1	1.55
COc1ccc(-c2cn(-c3ccccc3)c(=S)[nH]2)cc1OC	16.1
COc1ccc(CCN(C)Cc2c(F)cccc2F)cc1OC	-25.6
CCOC(=O)Cn1c(=O)c2c(nc(N3CCOCC3)n2C)n(C)c1=O	-4.47
CCOC(=O)c1sc2nc(C)nc(NCc3ccc(F)cc3)c2c1C	17.2

SMILES	hERG current change (%, negative = inhibition) at 10uM [%]
Cc1ccc(C(C(=O)NC(C)(C)C)N(C(=O)c2csnn2)c2ccccc2F)o1 (stereo not shown)	-9.84
O=S(=O)(c1ccccc1F)N1CCC(c2nc3ccccc3[nH]2)CC1	-13.3
CCc1cc2c(=O)n(-c3ccccc3)cnc2s1	5.13
O=C(Cc1ccccc1)NNC(=S)NC(=O)c1cccnc1	14.7
CC(=O)N/C(=C\c1ccc(F)cc1)C(=O)N(C)C	14.2
CNC(=O)c1ccc(NC(=O)/C=C/c2cccc(F)c2)cc1	-18.3
Cc1[nH]c2ccccc2c1C1(O)C(=O)N(C(C)C)c2ccccc21 (stereo not shown)	16.7
COc1ccc(/C(C)=N/Nc2nc3ccccc3n3cnnc23)cc1OC	-19.4
CCC(=O)c1ccc(OCC(=O)Nc2cc(S(=O)(=O)N3CCCCC3)ccc2N2CCN(CC)CC2)cc1	-84.3
CCC(c1nnnn1Cc1ccccc1)N1CCN(c2ccccc2)CC1 (stereo not shown)	-8.7
Cc1cc(Cl)ccc1OCC(=O)Nc1nc(-c2cccs2)cs1	15.6
CCOc1cc(C(=S)N2CCCCC2)ccc1OS(=O)(=O)c1ccc(Cl)cc1	-1.37
Cc1cccc(-n2nnc(C(=O)NCc3ccccn3)c2N)c1	0.598
COc1cc(NC(=O)COc2cccc3c2OC(C)(C)C3)cc(OC)c1OC	-6.09
COc1ccc(N=N/C(C(C)=O)=C(/C)O)cc1	-24.5
COc1ccc(NS(=O)(=O)c2ccc(NS(=O)(=O)c3cccs3)cc2)cc1	11.8
O=C(NCCCN1CCCC1=O)Nc1ccc(Cl)cc1	2.13
Cn1c(=O)c2c(nc(CN3CCc4ccccc4C3)n2Cc2cccc(Cl)c2)n(C)c1=O	-53.9
O=C(CSc1nnc(CNC(=O)c2cccs2)o1)Nc1cccc(F)c1	4.85
CCn1cc(CN2CCC(n3nccc3NC(=O)C3CCCC3)CC2)cn1	-6.15
